From PubChem BioAssay AID588511 (Johns Hopkins Ion Channel Center, 2011)
Hit rate of the full screen: of about 310,000 compounds, about 3,600 (1.2%) were called active.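 The calls were made as follows: active = ratio plate-corrected score three or more library SD toward inhibition, starting fluorescence score within five deviations; inactive = the rest.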 The full list was thinned out, with actives kept by preference.

Target: Anoctamin-1 (Mus musculus) (UniProt Q8BHY3)
Test: TMEM16A chloride channel inhibitors, primary screen, cell-based, HTS (AID 588511);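 as to normalized B-score (activity score, 25-100; higher = stronger inhibition): score derived from kinetic fluorescence span divided by baseline fluorescence per well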
Details: HEK293 TMEM16A/YFP iodide influx fluorescence, ionomycin; at 10 µM

Sequence of Anoctamin-1 (Mus musculus) (Q8BHY3 whole entry, looked up): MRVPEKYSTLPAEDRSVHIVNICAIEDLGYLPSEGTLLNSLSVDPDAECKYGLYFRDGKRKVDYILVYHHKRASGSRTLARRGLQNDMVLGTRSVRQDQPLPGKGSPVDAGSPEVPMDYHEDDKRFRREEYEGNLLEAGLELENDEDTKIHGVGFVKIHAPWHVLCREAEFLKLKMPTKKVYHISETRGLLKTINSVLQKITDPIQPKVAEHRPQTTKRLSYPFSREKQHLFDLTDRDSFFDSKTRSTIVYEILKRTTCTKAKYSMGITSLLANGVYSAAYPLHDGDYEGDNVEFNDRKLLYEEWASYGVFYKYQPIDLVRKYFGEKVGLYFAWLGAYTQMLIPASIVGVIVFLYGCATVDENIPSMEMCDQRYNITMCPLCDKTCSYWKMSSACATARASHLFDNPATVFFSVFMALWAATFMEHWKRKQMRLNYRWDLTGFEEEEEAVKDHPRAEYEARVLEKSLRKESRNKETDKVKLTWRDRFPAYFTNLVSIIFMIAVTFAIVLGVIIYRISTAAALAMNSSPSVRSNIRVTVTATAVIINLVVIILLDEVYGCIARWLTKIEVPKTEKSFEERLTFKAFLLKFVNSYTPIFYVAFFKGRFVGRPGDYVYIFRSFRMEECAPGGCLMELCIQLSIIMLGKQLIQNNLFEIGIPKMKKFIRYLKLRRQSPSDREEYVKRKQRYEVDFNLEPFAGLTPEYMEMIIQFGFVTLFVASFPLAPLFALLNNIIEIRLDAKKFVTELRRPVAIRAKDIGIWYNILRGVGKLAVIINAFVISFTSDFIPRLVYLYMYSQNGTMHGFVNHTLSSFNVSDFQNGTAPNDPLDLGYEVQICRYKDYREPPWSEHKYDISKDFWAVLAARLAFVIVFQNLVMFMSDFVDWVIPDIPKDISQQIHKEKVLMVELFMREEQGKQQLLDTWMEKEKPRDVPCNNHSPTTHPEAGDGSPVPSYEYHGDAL

Row | SMILES | normalized B-score (activity score, 25-100; higher = stronger inhibition)
1 | COc1cccc(NC(=O)c2ccc(S(=O)(=O)N(C)C)cc2)c1 | inactive
2 | CCOC(=O)c1cccc(NC(=O)CCc2c(C)nc3ncnn3c2C)c1 | inactive
3 | O=C(C1CCN(Cc2ccc(Cl)cc2)CC1)N1CCN(Cc2ccc3c(c2)OCO3)CC1 | inactive
4 | Cc1cc2c(cc1C)N(Cc1ccccc1)C1=NCCCN12 | inactive
5 | CC1(C)CC(=O)C=C(N2CCCC2)C1 | inactive
6 | S=C(NCc1ccc(Cl)cc1)NC12CC3CC(CC(C3)C1)C2 | 100 (active)
7 | CC(C)C(=O)Nc1cccc(NC(=S)NC(=O)C(c2ccccc2)c2ccccc2)c1 | inactive
8 | CCN(CC)S(=O)(=O)c1ccc(NC(=O)c2cnc(C)cn2)cc1 | inactive
9 | COc1cccc(C(=O)NNS(=O)(=O)c2ccc(F)cc2)c1 | inactive
10 | O=C(/C=C/Nc1ccc(S(=O)(=O)Nc2cnc3ccccc3n2)cc1)c1cccnc1 | inactive
11 | CC(C)(C)c1cc(NC(=O)NN2CCOCC2)nn1-c1c(Cl)cc(Cl)cc1Cl | inactive
12 | Cc1ccc(-c2nn(C(C)(C)C)c3ncnc(N)c23)cc1 | inactive
13 | COCCCNC(=O)c1ccc(CNS(=O)(=O)c2ccc(NC(C)=O)cc2)cc1 | inactive
14 | Cc1ccc2c(c1)N(CC(=O)NCCCN1CCCCC1)C(=O)c1cccnc1O2 | inactive
15 | O=C(OC1CCOC1=O)c1cccc(S(=O)(=O)Nc2ccc(F)cc2)c1 (centres undefined) | inactive
16 | Cc1cc(/C=C2\SC(=O)N(C)C2=O)c(C)n1-c1cccc(C(=O)O)c1 | inactive
17 | CN(Cc1ccccc1)C(=O)CCc1ccccc1 | inactive
18 | CCOC(=O)Cc1csc(NC(=O)CSc2nnc(-c3cccnc3)n2Cc2ccco2)n1 | 100 (active)
19 | COc1ccccc1C(=O)Nc1ccccc1C(=O)Nc1ccccc1 | inactive
20 | CCOC(=O)C1CCN(Cc2nnc(-c3cccc(Br)c3)o2)CC1 | inactive
21 | O=C(Nc1cccc(Cl)c1)Nc1ccccc1NS(=O)(=O)c1cccs1 | 100 (active)
22 | CCn1cc(CN2CCC(C(=O)Nc3cccc(-c4cccc(Cl)c4)c3)CC2)cn1 | inactive
23 | CCn1c(=O)c(C(=O)NCc2ccc3c(c2)OCO3)c(O)c2ccccc21 | inactive

Row | SMILES | normalized B-score (activity score, 25-100; higher = stronger inhibition)
24 | CC1CN(C(=O)c2ccc3c(c2)OCO3)OC(c2ccccc2)O1 (centres undefined) | inactive
25 | O=C(c1ccc(CSc2ccccc2)cc1)N1CCCCCC1 | inactive
26 | Cc1ccc(-c2csc(-c3c[nH]c4ccccc34)n2)cc1 | 100 (active)
27 | CC(=O)c1c(C)[nH]c(C(=O)COC(=O)CCOc2ccc(C)cc2)c1C | inactive
28 | CCOC(=O)N/N=C1\CC(C)S(=O)(=O)c2ccc(Cl)cc21 (centres undefined) | inactive
29 | CC1(C)CCc2nc(SCc3ccccc3)c(C#N)cc2C1 | inactive
30 | O=C(Nc1nc(-c2ccc3c(c2)OCO3)cs1)c1ccncc1 | 100 (active)
31 | Cc1ccc(NC(=O)C2CC(=O)N(c3ccc4c(c3)OCCO4)C2)cc1S(=O)(=O)N1CCCCCC1 (centres undefined) | 25 (active)
32 | Cc1ccc(C(=O)N/C(=C\c2cn(C)c3ccccc23)C(=O)N2CCN(C)CC2)cc1 | inactive
33 | CCOC(=O)C1CCN(c2ncnc3c2oc2ccc(Br)cc23)CC1 | 100 (active)
34 | Cc1ccc(NC(=O)C2CC2c2ccccc2)cc1 (centres undefined) | inactive
35 | COc1ccc(F)cc1C(=O)C1CCCN(C(=O)CCc2ccccn2)C1 (centres undefined) | inactive
36 | Cc1ccc(OCc2nc3ccccc3n2C)cc1 | inactive
37 | Cc1ccc(/C=N/NC(=O)C(NC(=O)c2ccccc2)c2n[nH]c(=O)c3ccccc23)cc1 (centres undefined) | inactive
38 | N#Cc1c(-c2ccccc2)nc(SCc2cccc(C(F)(F)F)c2)[nH]c1=O | 100 (active)
39 | Cc1ccc(CNC(=O)c2ccc(CS(=O)Cc3cccc(Cl)c3)o2)cc1 (centres undefined) | inactive
40 | O=C(NCc1ccc(Cl)cc1)NCc1ccc(Cl)cc1 | inactive
41 | Cc1csc(=Nc2ccccc2)n1CCO | inactive
42 | O=C(CN1C(=O)/C(=C/c2ccccc2F)Sc2ccccc21)NCc1cccnc1 | 100 (active)
43 | CCN1CCCC1CNC(=O)Cn1cnc2ccc(S(=O)(=O)N3CCC(C)CC3)cc2c1=O (centres undefined) | 25 (active)
44 | Cc1ccc(-c2noc(CSc3nnnn3-c3ccccc3)n2)cc1 | 100 (active)
45 | CC1=C(C(=O)NC2CC(C)(C)Cc3c2cnn3-c2ccc(C)cc2)OCCO1 (centres undefined) | inactive
46 | CNS(=O)(=O)c1cnccc1N1CCN(c2cccc(C)c2)CC1 | inactive

Row | SMILES | normalized B-score (activity score, 25-100; higher = stronger inhibition)
47 | O=C(Nc1ccccc1)Nc1nnc(COc2ccccc2F)s1 | inactive
48 | C#CCOCCOCCOCCNc1nc(N2CCN(C(=O)CCCCCCCCCCNC(=O)[C@H](CCCCN)n3cc(C)nn3)CC2)nc(N2CCN(C(=O)CCCCCCCCCCNC(=O)[C@H](CO)n3cc(CCCSC)nn3)CC2)n1 | 100 (active)
49 | Cc1noc(C)c1COC(=O)COc1ccc(-c2ccccc2)cc1 | inactive
50 | COc1ccc(C(=O)NNC(=S)NC(=O)c2ccccc2)cc1 | inactive
51 | Cc1ccc(Nc2cc(=O)n(C3CCCCC3)c(=O)[nH]2)cc1C | inactive
52 | CCC(CC)C(=O)Nc1c2c(nn1-c1ccc(C)cc1)CS(=O)(=O)C2 | inactive
53 | O=C(COC(=O)c1ncc(Cl)c(Cl)c1Cl)NNC(=O)c1ccccc1 | inactive
54 | Cc1ccc(-c2noc(CSc3nnc(-c4ccccc4)n3C)n2)cc1 | inactive
55 | CSc1ncccc1C(=O)OCc1ccc(Br)cc1 | inactive
56 | Cc1cccnc1NC(=O)Cn1c(=O)oc2ccccc21 | inactive
57 | CCOc1ccc(CN2CCN(Cc3c[nH]c4ccccc34)CC2)cc1 | inactive
58 | CCCCNC(=O)C1CCC(=O)N1CCc1ccccc1 (centres undefined) | inactive
59 | O=C1CC(N2CCN(C(c3ccccc3)c3ccccc3)CC2)C(=O)N1 (centres undefined) | inactive
60 | COC(c1ccccc1)(c1ccccc1)C(Oc1nc(C)cc(C)n1)C(=O)O (centres undefined) | inactive
61 | COc1ccccc1-n1c(SCC(=O)Nc2cccc(C(=O)O)c2)nnc1-c1ccccc1O | inactive
62 | CC1CCCCC1NC(=O)CN1CCC(O)(c2ccc3c(c2)OCO3)CC1 (centres undefined) | inactive
63 | COc1ccc(OC)c(S(=O)(=O)N2CCCC(C(=O)N3CCC(C(N)=O)CC3)C2)c1 (centres undefined) | inactive
64 | Cc1cc(OC(=O)c2ccc(Cl)cc2)cc(=O)n1C | inactive
65 | CC(=O)Nc1c2c(nn1-c1ccc(C)cc1C)CS(=O)C2 (centres undefined) | inactive
66 | C=CCn1c(CNS(=O)(=O)c2ccc(Br)cc2)nnc1SC | inactive
67 | O=C(CN1C(=O)S/C(=C\c2ccccc2F)C1=O)NCCCn1ccnc1 | inactive
68 | C/C(=N\NS(=O)(=O)c1ccc(Cl)cc1)c1ccc(NC(=O)c2ccco2)cc1 | inactive
69 | Cc1c(C)c2c(OCC(=O)N[C@@H](C(=O)O)c3ccccc3)cc3c(c2oc1=O)CCC(C)(C)O3 | 100 (active)
